According to PubChem BioAssay (NCI):
Compounds without any hit were thinned out: in the full panel of roughly 79,000, 15% have a hit. Values without a mark were called inactive. Active and inactive are the calls of the source. Cut-off read from the data, not from the text of the source: active = growth inhibition above about 70%; inactive = the rest.

Test: NCI Yeast Anticancer Drug Screen. Data for the bub3 strain (AID 167)
Conditions: S. cerevisiae bub3 mutant strain, at 50.0 µM (retest, dose inferred, filed as 5.0), stronger effect = higher value
Procedure, shortened: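 Inhibition values come from growth of compound-treated mutant yeast normalised to vehicle-treated controls.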

SMILES | growth inhibition
COc1ccc(/C=C2\SC(=S)N(/C=C/c3nc4ccccc4[nH]c3=O)C2=O)cc1OC | 4%
N#CN=Nc1cc(Cl)c(N=NC#N)cc1Cl | 96% (active)
Cc1ccc(S(=O)(=O)Oc2cc(Cl)c(Cl)cc2Cl)cc1 | 40%
c1ccc2c(c1)Oc1cccc3cccc-2c13 | 55%
O=C(c1ccc(Cl)cc1Cl)C(Cl)Cl | 96% (active)
CC(C)C1=CCC2C(=C1)CCC1C(C)(C(=O)O)CCCC21C (centres undefined) (tested in a mixture with another compound) | 97% (active)
COc1cc(/C=C2\CCc3ccccc3C2=O)cc(OC)c1OC | 86% (active)
CC(=O)[O][Bi]([c]1ccccc1)[c]1ccccc1 | 96% (active)
S=C(N/N=C/c1ccccn1)Nc1ccc(Cl)cc1 | 96% (active)
COc1cc(CC2CC(c3ccc4c(c3)OCO4)OC2=O)cc(OC)c1OC (centres undefined) | 54%
CNC1C(OC2C(OC3C(O)C(O)C(N=C(N)N)C(O)C3N=C(N)N)OC(C)C2(O)CO)OC(CO)C(O)C1O (centres undefined) | 2%
NNC(=O)CCc1ccc2ccc3ccccc3c2c1 | 54%
Oc1ccc2ccccc2c1C(c1ccc(Cl)cc1)c1c(O)ccc2ccccc12 | 92% (active)
CCCCN(CCCC)CCSc1ccc(Cl)cc1 | 43%
CCC(C)COC(=O)c1ccc(N=Cc2ccc(C=Nc3ccc(C(=O)OCC(C)CC)cc3)cc2)cc1 (centres undefined) | 3%
CC1(C)C(=O)OC(n2cc(F)c(=O)[nH]c2=O)C1=O (centres undefined) | 62%
O=[N+]([O-])CC(SCc1ccccc1)c1ccc2c(c1)OCO2 (centres undefined) | 96% (active)
COc1cc2c(cc1[N+](=O)[O-])C(=O)C(Br)(Br)CCC2 | 99% (active)
OCC1OC(OCC(O)C(O)C(O)C(/C=N/Nc2ccccc2)=N/Nc2ccccc2)C(O)C(O)C1O (centres undefined) | 41%
COc1ccc(N=C2C(=O)Nc3ccc(Br)cc32)cc1 | 85% (active)
Cn1c(=O)c2ccccc2c2ccccc21 | 5%
CC[n+]1ccc2c(C)c3[nH]c4ccc(O)cc4c3c(C)c2c1 | 28%
CC(=O)ON1C(=O)c2cccc3cccc(c23)C1=O | 96% (active)
COc1ccc2ccc3ccccc3c2c1C=O | 11%
OC1CCCc2c1cc1ccc3cccc4ccc2c1c34 (centres undefined) | 92% (active)

Same assay, conditions: S. cerevisiae bub3 mutant strain, at 50.0 µM, stronger effect = higher value

SMILES | growth inhibition
CCN(CC)CC[n+]1ccc2c(C)c3[nH]c4ccc(O)cc4c3c(C)c2c1 | -14.8%
O=[n+]1c2ccc(Cl)cc2n([O-])c2ccc(Cl)cc21 | -7.55%
CCOP(=O)(OCC)C(Cc1ccccc1)N=C(c1ccccc1)c1ccccc1 (centres undefined) | 99% (active)
CC[C@@]1(O)C(=O)OCc2c1cc1n(c2=O)Cc2cc3c(N)cccc3nc2-1 | -0.65%
COC1C=COC2(C)Oc3c(C)c(O)c4c(c3C2=O)/C(=N/C2CCC(O)OC2C)C=C(NC(=O)/C(C)=C\C(=O)C2CC2C(O)C(C)C(O)C(C)C(OC(C)=O)C1C)C4=O (centres undefined) | 23.4%
COc1cc2c(c(OC)c1OC)-c1c(cc3c(c1OC)OCO3)CC(C)C(C)(O)C2OC(=O)c1ccccc1 (centres undefined) | 72.2% (active)
O=c1ssc2ncccc12 | 93.2% (active)
O=C1C2C(C(=O)N1c1ccc(OCc3ccccc3)cc1)C1c3ccccc3C2C2CCCCN21 (centres undefined) | 83.3% (active)
COc1ccc(-c2cn(-c3ccc(I)cc3)c3ncnc(N)c23)cc1 | 13.2%
CCOC(=O)C(NC(=O)c1ccccc1)(N1CCN(c2cc3c(cc2F)c(=O)c(C(=O)O)cn3C2CC2)CC1)C(F)(F)F (centres undefined) | -16.1%
C/C(=N\O)C1CC2C=C(C#N)C1N(Cc1ccccc1)C2 (centres undefined) | 10.7%
CC/C(=C(\c1ccccc1)c1ccc(OCCN(C)C)cc1)c1ccccc1 | 91.5% (active)
COc1ccccc1N=NC(C(=O)c1ccccc1)C(=O)c1ccccc1 | 92.5% (active)
CC(O)C(O)C(O)C(/C=N\Nc1ccccc1)=N/Nc1ccccc1 (centres undefined) | 69.1%
COc1ccc(/C=C2\SC(=S)N(/C=C/c3nc4ccccc4[nH]c3=O)C2=O)cc1OC | 70.3% (active)
N#CN=Nc1cc(Cl)c(N=NC#N)cc1Cl | 43.8%
Cc1ccc(S(=O)(=O)Oc2cc(Cl)c(Cl)cc2Cl)cc1 | 10.2%
c1ccc2c(c1)Oc1cccc3cccc-2c13 | 56.4%
O=C(c1ccc(Cl)cc1Cl)C(Cl)Cl | 88.8% (active)
CC(C)C1=CCC2C(=C1)CCC1C(C)(C(=O)O)CCCC21C (centres undefined) (tested in a mixture with another compound) | 85.5% (active)

SMILES | growth inhibition
COc1cc(/C=C2\CCc3ccccc3C2=O)cc(OC)c1OC | 74.3% (active)
CC(=O)[O][Bi]([c]1ccccc1)[c]1ccccc1 | 83.2% (active)
S=C(N/N=C/c1ccccn1)Nc1ccc(Cl)cc1 | 79.6% (active)
COc1cc(CC2CC(c3ccc4c(c3)OCO4)OC2=O)cc(OC)c1OC (centres undefined) | 38.5%
CNC1C(OC2C(OC3C(O)C(O)C(N=C(N)N)C(O)C3N=C(N)N)OC(C)C2(O)CO)OC(CO)C(O)C1O (centres undefined) | 93.5% (active)
NNC(=O)CCc1ccc2ccc3ccccc3c2c1 | 37.2%
Oc1ccc2ccccc2c1C(c1ccc(Cl)cc1)c1c(O)ccc2ccccc12 | 78.2% (active)
CCCCN(CCCC)CCSc1ccc(Cl)cc1 | 94.5% (active)
CCC(C)COC(=O)c1ccc(N=Cc2ccc(C=Nc3ccc(C(=O)OCC(C)CC)cc3)cc2)cc1 (centres undefined) | 62.1%
CC1(C)C(=O)OC(n2cc(F)c(=O)[nH]c2=O)C1=O (centres undefined) | 27.1%
O=[N+]([O-])CC(SCc1ccccc1)c1ccc2c(c1)OCO2 (centres undefined) | 92.2% (active)
COc1cc2c(cc1[N+](=O)[O-])C(=O)C(Br)(Br)CCC2 | 90% (active)
OCC1OC(OCC(O)C(O)C(O)C(/C=N/Nc2ccccc2)=N/Nc2ccccc2)C(O)C(O)C1O (centres undefined) | 99.2% (active)
COc1ccc(N=C2C(=O)Nc3ccc(Br)cc32)cc1 | 82.4% (active)
Cn1c(=O)c2ccccc2c2ccccc21 | 85.8% (active)
CC[n+]1ccc2c(C)c3[nH]c4ccc(O)cc4c3c(C)c2c1 | 5.2%
CC(=O)ON1C(=O)c2cccc3cccc(c23)C1=O | 89.5% (active)
COc1ccc2ccc3ccccc3c2c1C=O | -11.7%
OC1CCCc2c1cc1ccc3cccc4ccc2c1c34 (centres undefined) | 95.5% (active)
